This is an account of results in PubChem BioAssay (NCI).

Holding throughout (assay): NCI-60 one-dose screen, 48 h (100 = growth as untreated, 0 = no growth, -100 = all killed)
The test system of one assay is SN12C renal. The conditions noted are these: 10 µM unless noted.
Another assay deals with UO-31 renal. As to conditions: 10 µM unless noted.
A further assay concerns TK-10 renal. As to conditions: 10 µM unless noted.
The subject of another assay is ACHN renal. The conditions noted are these: 10 µM unless noted.
In the next assay the test system is CAKI-1 renal. The conditions noted are these: 10 µM unless noted.
For the next assay, the system named is A498 renal. The conditions noted are these: 10 µM unless noted.
The next assay has as its system CCRF-CEM leukemia. As to conditions: 10 µM unless noted.
In another assay the test system is MOLT-4 leukemia. As to conditions: 10 µM unless noted.
The subject of another assay is SR leukemia. The conditions noted are these: 10 µM unless noted.
Another assay has as its system RPMI-8226 leukemia. The conditions noted are these: 10 µM unless noted.
A further assay deals with OVCAR-8 ovarian. The conditions noted are these: 10 µM unless noted.
In another assay the test system is OVCAR-5 ovarian. The conditions noted are these: 10 µM unless noted.
The subject of the next assay is OVCAR-4 ovarian. The conditions noted are these: 10 µM unless noted.
In a further assay the test system is SK-OV-3 ovarian. The conditions noted are these: 10 µM unless noted.
The next assay concerns IGROV1 ovarian. The conditions noted are these: 10 µM unless noted.
A further assay concerns OVCAR-3 ovarian. As to conditions: 10 µM unless noted.
The test system of another assay is HS 578T breast. The conditions noted are these: 10 µM.
The subject of another assay is NCI/ADR-RES ovarian. The conditions noted are these: 10 µM unless noted.

The structures appear in SMILES notation. This is part of a sample that, as a whole, favours compounds with a hit. Of some 83,000 tested, about 20% had one in any assay.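 Each cell line was grown in a 96-well plate and treated with one concentration of compound for 48 hours. Values below 10 were considered active.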 Unmarked numbers belong to inactive results. Activity calls are given as the source filed them.

On to `Cc1cc(C)c2c(n1)sc1c(Nc3ccc(Cl)cc3Cl)ncnc12`, for which the growth was 13.5% with SN12C renal; -8.56% (active) in the assay on UO-31 renal; 56.7% with TK-10 renal; 11.7% in the assay with ACHN renal; 12.9% with CAKI-1 renal; 15.6% with A498 renal. For the same compound, the growth in the assay on CCRF-CEM leukemia is 16.1%; in the assay with MOLT-4 leukemia, 11.6%; with SR leukemia, 4.08% (active); in the assay on RPMI-8226 leukemia, 28.4%; in the assay with OVCAR-8 ovarian it was 3.79% (active); with OVCAR-5 ovarian it was 57.5%. Further, the growth in the assay with OVCAR-4 ovarian is 68%; in the assay with SK-OV-3 ovarian it was 22.2%; in the assay with IGROV1 ovarian it was 69.5%; with OVCAR-3 ovarian, 57.3%; in the assay with HS 578T breast, 90.7%; with NCI/ADR-RES ovarian, 17.9%.
Take `CCCCn1c(C)nc2ccc(Nc3nc(Cl)nc4nc[nH]c34)cc21`: the growth with SN12C renal is 74.6%; in the assay on UO-31 renal it was 57.8%; in the assay with TK-10 renal, 67.3%; in the assay with ACHN renal, 79%; in the assay with CAKI-1 renal it was 60.5%; in the assay with A498 renal, -0.303% (active). Further, the growth in the assay on CCRF-CEM leukemia was 53%; in the assay on MOLT-4 leukemia, 37.9%; with SR leukemia, 42.5%; in the assay with RPMI-8226 leukemia, 43.7%; in the assay on OVCAR-8 ovarian, 78.2%; in the assay on OVCAR-5 ovarian, 74.5%. Also, the growth with OVCAR-4 ovarian was 68.4%; with SK-OV-3 ovarian it was 77%; in the assay with IGROV1 ovarian, 68.2%; in the assay on OVCAR-3 ovarian, 62.7%; in the assay on HS 578T breast, 6.13% (active); in the assay on NCI/ADR-RES ovarian, 101%.
Consider `CC(=O)N1N=C(c2ccc(C)cc2)CC1c1cn(-c2ccccc2)nc1-c1cccc(Nc2ccnc3cc(Cl)ccc23)c1` (stereo not drawn), for which the growth is 46.2% in the assay on SN12C renal; 77.1% in the assay with UO-31 renal; 61.3% in the assay on TK-10 renal; 81.2% in the assay with ACHN renal; 82.2% in the assay with A498 renal; -19.7% (active) in the assay on CCRF-CEM leukemia. For the same compound, the growth with MOLT-4 leukemia was 23.4%; with SR leukemia, -4.15% (active); in the assay with RPMI-8226 leukemia it was -11% (active); in the assay on OVCAR-8 ovarian, 46.4%; in the assay with OVCAR-5 ovarian it was 133%; in the assay with OVCAR-4 ovarian, 120%. Also, the growth with SK-OV-3 ovarian is 114%; with IGROV1 ovarian it was 48.9%; in the assay on OVCAR-3 ovarian, 84.7%; in the assay on HS 578T breast, 80.3%.
On to `CCCOC(=O)C1c2cc3c(cc2CC(C)C1C(=O)OCCC)OCO3` (stereo not drawn), for which the growth with SN12C renal is 104%; in the assay with UO-31 renal, 65.7%; in the assay on TK-10 renal it was 94.2%; in the assay on ACHN renal, 101%; in the assay on A498 renal, 99.8%; in the assay with MOLT-4 leukemia it was 90.9%. Besides, the growth in the assay with SR leukemia is 90.7%; in the assay with RPMI-8226 leukemia, 99.8%; with OVCAR-8 ovarian it was 102%; in the assay with OVCAR-5 ovarian, 84.7%; with OVCAR-4 ovarian, 88.7%; in the assay with SK-OV-3 ovarian it was 101%. Besides, the growth in the assay with IGROV1 ovarian was 75.8%; with OVCAR-3 ovarian, 110%; in the assay with HS 578T breast, 103%; in the assay with NCI/ADR-RES ovarian it was 81.4%.
As to `CCN(CC)C(Cl)=Nc1ccc(Cl)cc1`, the growth in the assay with SN12C renal was 99.2%; in the assay on UO-31 renal, 87.8%; with TK-10 renal, 101%; with ACHN renal, 98.5%; with CAKI-1 renal, 103%; with A498 renal, 99.6%. Further, the growth is 100% in the assay with CCRF-CEM leukemia; 95.7% in the assay on MOLT-4 leukemia; 84.3% in the assay with SR leukemia; 95.1% with RPMI-8226 leukemia; 106% in the assay with OVCAR-8 ovarian; 105% in the assay on OVCAR-5 ovarian. The growth in the assay with OVCAR-4 ovarian was 108%; with SK-OV-3 ovarian, 102%; in the assay on IGROV1 ovarian, 109%; in the assay on OVCAR-3 ovarian, 107%; in the assay on HS 578T breast, 101%; in the assay with NCI/ADR-RES ovarian, 106%.
For the compound `COc1ccc(OC)c(Nc2nc(-c3c(C)nc4sccn34)cs2)c1`, the growth is 90.1% in the assay on SN12C renal; 77.8% with UO-31 renal; 98% with TK-10 renal; 79.5% in the assay on ACHN renal; 73.7% in the assay with CAKI-1 renal; 30.7% in the assay on A498 renal. Moreover, the growth was 38.1% in the assay with CCRF-CEM leukemia; 9.57% (active) in the assay on MOLT-4 leukemia; 41.9% in the assay on RPMI-8226 leukemia; 74.5% with OVCAR-8 ovarian; 97.9% with OVCAR-5 ovarian; 78% with OVCAR-4 ovarian. In addition, the growth in the assay on SK-OV-3 ovarian was 103%; with IGROV1 ovarian it was 90.8%; with OVCAR-3 ovarian, 94.7%; with NCI/ADR-RES ovarian, 77.8%.
On to `COC1=CC(c2ccc[nH]2)=N/C1=C\c1[nH]c(C)c(C(=O)CCCCCCCCC(=O)O[C@H]2CC[C@H]3C4CCc5cc(O)ccc5C4CC[C@]23C)c1C` (stereo partly drawn), for which the growth with SN12C renal is 39.6%; in the assay on UO-31 renal, -13.3% (active); in the assay with TK-10 renal, 34.1%; with ACHN renal, 24.3%; in the assay with CAKI-1 renal, 40.5%; in the assay with A498 renal, -0.91% (active). Besides, the growth in the assay with CCRF-CEM leukemia was 11.5%; with MOLT-4 leukemia, 19.5%; in the assay on SR leukemia it was -14.6% (active); in the assay on RPMI-8226 leukemia, 33.2%; with OVCAR-8 ovarian, 12.2%; in the assay with OVCAR-5 ovarian, 52.1%. The growth in the assay on OVCAR-4 ovarian was 49.7%; in the assay with SK-OV-3 ovarian it was 49.2%; with IGROV1 ovarian, 22.7%; in the assay on OVCAR-3 ovarian, 13.7%; in the assay with HS 578T breast, 10.7%; in the assay on NCI/ADR-RES ovarian, 68.3%.
`COC(=O)C(C)NC1=C(Cl)C(=O)C(NC(C)C(=O)OC)=C(Cl)C1=O` (stereo not drawn): the growth with SN12C renal is 99.5%; in the assay on UO-31 renal, 89.8%; in the assay on TK-10 renal it was 121%; with ACHN renal, 106%; in the assay on CAKI-1 renal, 103%; with A498 renal it was 89.3%. Further, the growth in the assay with CCRF-CEM leukemia was 96%; with MOLT-4 leukemia, 93.5%; in the assay on SR leukemia it was 92.9%; in the assay on RPMI-8226 leukemia, 96.1%; in the assay on OVCAR-8 ovarian, 94.2%; in the assay with OVCAR-4 ovarian it was 78.6%. Further, the growth was 120% in the assay with IGROV1 ovarian, 61.2% with OVCAR-3 ovarian, 113% in the assay on HS 578T breast and 101% in the assay with NCI/ADR-RES ovarian.
With `Cc1cc(C)c2c(n1)sc1c(Nc3ccc(OCc4ccccc4)cc3)ncnc12`, the growth was 101% in the assay on SN12C renal; 85.1% with UO-31 renal; 92.4% in the assay with TK-10 renal; 106% in the assay on ACHN renal; 97.5% in the assay on CAKI-1 renal; 78.3% in the assay with A498 renal. The growth in the assay on CCRF-CEM leukemia is 86.6%; with MOLT-4 leukemia, 101%; in the assay on SR leukemia it was 95.5%; in the assay with RPMI-8226 leukemia it was 95.1%; with OVCAR-8 ovarian it was 104%; in the assay with OVCAR-5 ovarian, 109%. The growth in the assay on OVCAR-4 ovarian is 107%; in the assay with SK-OV-3 ovarian, 106%; with IGROV1 ovarian, 97.5%; in the assay on OVCAR-3 ovarian, 100%; in the assay on NCI/ADR-RES ovarian, 100%.
